# PrPC surface inh: cell surface PrPC inhibition, primary TR-FRET screen. AID 720596. TR-FRET read-out. 370,000 compounds, 0.43% hits. P04156. inhibition, % at 13.8 µM; in the data active = inhibition above about 24%; note: 0% = median of the test wells and 100% = reference compound wells
# ugtP null kill: compounds lethal to S. aureus RN4220 ugtP deletion mutant; OD600 growth, 16 h; growth inhibition, % (test concentration not listed); 330,000 compounds, 0.54% hits; AID 1259309; in the data active = growth inhibition above about 68%;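 note: plate controls were untreated wells for no effect and antibiotic for full effect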
# PfHsp40 yeast: compounds rescuing yeast from Plasmodium falciparum HSP40 toxicity. growth rescue, % at 12.5 µM. AID 504582. S. cerevisiae expressing PfHsp40, growth rescue, ATP luminescence. 340,000 compounds, 0.68% hits; in the data active = growth rescue above about 28%, passing the limit was not always enough;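 note: yeast W303a lacking pdr1 and pdr3 grown in galactose medium; growth measured after three days at 30 °C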
# VHR inh abs: blocks human VHR1 dual specificity phosphatase | P51452 | recombinant VHR phosphatase, pNPP absorbance | inhibition, % at 13.3 µM | 290,000 compounds, 0.52% hits; in the data active = inhibition above about 50%
# Target sequence (P51452 whole entry, looked up): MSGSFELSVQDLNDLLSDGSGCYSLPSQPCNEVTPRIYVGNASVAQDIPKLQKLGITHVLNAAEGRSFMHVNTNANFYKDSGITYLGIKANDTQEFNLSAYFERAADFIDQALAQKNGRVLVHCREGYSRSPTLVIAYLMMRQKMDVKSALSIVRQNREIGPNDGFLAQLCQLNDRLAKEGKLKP
# Sa RN4220 lethal: kills Staphylococcus aureus RN4220; S. aureus RN4220 growth, OD600, 16 h; inhibition, % (concentration not given with the values); 330,000 compounds, 0.33% hits; in the data active = inhibition above about 85%;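 note: plate controls were untreated cells for no effect and reference antibiotic for full effect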
# * hit, by the source's call; · = no result shown. Compounds with a hit are over-represented: about 1.8% of the library has one in this group of screens.
SMILES,PrPC surface inh,ugtP null kill,PfHsp40 yeast,VHR inh abs,Sa RN4220 lethal
COc1ccc(C2C3=C(CC(C)(C)CC3=O)Oc3ncn(Cc4ccccc4)c(=N)c32)cc1 (centres undefined),-0.1,14.9,0.9,55.3*,-2.9
COc1ccc(CCN(C)Cc2c(O)ccc3ccccc23)cc1OC,-3.1,12.4,0.0,58.2*,-2.0
S=c1[nH]ncn2c1cc1oc3ccccc3c12,97.1*,7.4,-0.1,-15.4,-1.1
Cc1ccc(S(=O)(=O)c2nc(S(C)(=O)=O)sc2N2CCCCCC2)cc1,1.5,13.1,-1.7,-22.8,3.8
CCC1=C(OC(=O)N(CC)CC)N2C(=O)OC(=NCCOC)[C@]2(Cc2ccccc2)C2C1=CCC1C(=O)NC(=O)C12 (some centres undefined),·,-0.9,·,·,11.4
C(=Cc1ccccc1)C=NNc1nc(N2CCCCC2)nc(N2CCCCC2)n1,·,-8.1,·,·,3.7
O=[N+]([O-])c1ccc(-c2nc(-c3cccs3)c(-c3cccs3)[nH]2)cc1,20.2,-10.4,437.9*,28.7,28.3
CCCCCCC(=O)Nc1cc2c(C)cc(=O)oc2cc1C,-8.4,-1.0,-0.2,3.6,6.6
Cc1oc(-c2ccccc2Cl)nc1CS(=O)CC(=O)NCCc1ccccc1 (centres undefined),5.2,-7.4,0.3,2.3,-1.3
O=C(c1ccc(N2CCN(C(=O)c3cccc(F)c3)CC2)cc1)c1cccc(F)c1,-0.4,0.2,2.2,5.4,0.3
CCc1ccc2nc(N=C(N)NC(=O)c3ccccc3)nc(C)c2c1,·,-7.6,·,·,9.5
O=c1c2ccccc2nc(-c2cccc(Cl)c2)n1O,-7.9,7.2,235.8*,-5.1,14.8
O=[N+]([O-])c1ccccc1S(=O)(=O)Oc1ccccc1C=Nn1cnnc1,·,1.6,·,·,9.5
Cc1cc(=O)[nH]c(N2CCCNCC2)n1,·,10.2,-2.1,53.9*,2.6
O=C(Nc1nnc(-c2ccc3c(c2)CCCC3)o1)C1COc2ccccc2O1 (centres undefined),-0.8,60.6,0.0,50.3*,55.1
O=C(COC(=O)C=Cc1cccs1)Nc1cccc(S(=O)(=O)N2CCCC2)c1,·,-4.3,·,·,-1.8
O=C(NC1CCOC1)c1cc(COc2cccc(C(F)(F)F)c2)on1 (centres undefined),5.1,-3.9,1.6,51.2*,1.6
CCC(Oc1ccccc1)C(=O)Nc1ncc([N+](=O)[O-])s1 (centres undefined),-6.9,41.2,166.2*,20.4,21.3
COCCN1C(=O)NC(c2cccs2)C(C(=O)OC)=C1C (centres undefined),·,2.3,·,·,2.2
CCOc1ccc2c(c1)c(N=O)c(O)n2C,-14.0,89.9*,-1.5,-1.7,4.1
COc1ccccc1C(=O)NNC(=S)NC(=O)c1cc(OC)c(OC)c(OC)c1,2.2,19.3,61.6*,-2.4,28.5
CCOc1ccc(N(CC(=O)NN=Cc2cc(Br)c(C)o2)S(C)(=O)=O)cc1,·,3.8,·,·,2.1
NCCCCC(N)c1nnc(C(CCC(=O)O)NC(=O)C2CCNCC2)o1 (centres undefined),·,-0.4,·,·,3.3
O=C(/C=C/c1ccccc1[N+](=O)[O-])c1ccccc1Br,-10.9,12.9,59.9*,16.9,30.3
Cn1ccnc1C(=O)c1cc(SCC(=O)NC2CC2)nc2ccccc12,-3.2,-2.0,-0.5,14.4,1.9
SMILES,PrPC surface inh,ugtP null kill,PfHsp40 yeast,VHR inh abs,Sa RN4220 lethal
Cc1nc(NN=Cc2ccc(O)cc2)c2cnn(-c3ccccc3)c2n1,·,42.2,·,·,0.3
COC(=O)C1NC(C(NC(=O)COc2ccccc2)C(=O)NCc2ccsc2)SC1(C)C (centres undefined),·,-12.1,·,·,2.6
COc1ccc(N2C(=O)CC(SCc3ccc(Cl)cc3)C2=O)cc1 (centres undefined),-4.9,-2.2,70.4*,-11.0,2.8
COc1ccc2c(c1)[C@@H]1[C@H](CO2)[C@H](c2ccccc2)[C@]2(C)C(=O)Nc3ccc(C)cc3C(=O)N12,·,·,12.6,·,·
N#Cc1ccc(C=NN=C(N)N)cc1,·,4.0,·,·,-0.1
O=C(NN=Cc1ccc(COc2ccc([N+](=O)[O-])cc2)o1)c1ccc(Cl)cc1,·,-19.4,·,·,-5.7
COc1ccc2c(c1)C(=NOC(=O)c1cccs1)CCC2,·,-3.3,·,·,2.6
CCCSC(=S)c1c(C)[nH]n(-c2ccccc2)c1=O,8.3,89.8*,305.0*,-0.9,90.8*
CCCCCCCCN1C(CC(=O)O)c2ccc(C(F)(F)F)cc2S1(=O)=O (centres undefined),·,13.2,·,·,20.5
Cc1cc(C)cc(NC(=O)CN(C)S(=O)(=O)c2cnc[nH]2)c1,-1.1,-0.5,0.2,13.2,-4.5
CCCCCc1ccc(OCCCC[n+]2cccc(C)c2)c(CCCCC)c1,8.9,·,95.3*,0.9,·
COc1ccc(C2CC(=O)C=C(c3ccc(C(F)(F)F)c(C(F)(F)F)c3)C2)cc1OC (centres undefined),·,22.5,·,·,10.7
c1ccc2sc(NC3=NCCN3)nc2c1,1.9,1.3,186.3*,-11.3,5.5
COC(=O)C1CN(C#N)N(c2ccc(Cl)cc2)C12c1ccccc1-c1ccccc12 (centres undefined),·,96.4*,4.3,11.8,90.0*
C[C@H](C[C@H](O)[C@H]1OC1(C)C)C1=C2C[C@H](O)C3[C@@]4(C)CCC(=O)C(C)(C)C4CC[C@]3(C)[C@@]2(C)CC1 (some centres undefined),-1.3,·,40.2*,·,·
CC(=O)c1ccc(N2CCN(C(=O)c3cccc(Oc4ccccc4)c3)CC2)cc1,8.1,86.6*,0.6,25.9,-7.1
CN(C)C1C(=O)C(C(N)=O)=C(O)[C@@]2(O)C(=O)C3=C(O)c4c(O)ccc(Cl)c4C(O)C3CC12 (some centres undefined),·,99.3*,·,·,100.2*
CCOc1ccc(Cn2cc(F)c(=O)[nH]c2=O)cc1,7.1,3.1,0.9,-10.3,1.9
Cc1ccc(NC2CCCN(C(=O)CCc3ccncc3)C2)cc1C (centres undefined),3.1,-6.4,2.1,18.8,-2.2
Cc1nc(-c2cccc(NS(=O)(=O)c3ccc4ccccc4c3)c2)cs1,-2.9,91.3*,0.2,-0.7,18.1
Cc1ccccc1N=C1NC(=O)/C(=C/c2cccn2-c2cccc(C(=O)O)c2)S1,7.8,2.0,-1.0,56.3*,1.9
COc1cccc(C2=CC(=O)CC(c3ccc(Cl)cc3)C2)c1 (centres undefined),·,2.8,·,·,-1.2
CC(C)=CCc1c(O)cc(O)c2c1OC(c1ccc(O)cc1)CC2=O (centres undefined),5.1,11.0,262.4*,·,-4.0
CCCOc1ccc2ccccc2c1/C=C1\SC(=O)NC1=O,-6.6,18.6,504.5*,-11.8,3.9
CN(C(=O)c1ccc(NC(=O)Cc2ccc(NC(=O)C3CCN(C(=O)C4CCCC4)CC3)cc2)cc1)C1CC1,-2.6,2.5,36.4*,·,6.3
CC=CC(=O)OCC(=O)Nc1ccc(C)c(S(=O)(=O)N(C)C)c1,·,-4.0,·,·,1.0
O=C(Nc1nnc(S(=O)(=O)Cc2ccc(F)cc2)s1)c1ccccc1F,0.8,0.3,45.4*,-6.0,10.8
Cc1c(C(=O)N2CCCC2)oc2c1-c1nn(CC(=O)NCCCN3CCCCC3)cc1CC2,-4.1,-0.3,0.8,46.9,5.9
C#CCOCCOCCOCCNc1nc(N2CCN(C(=O)CCCCCCCCCCNC(=O)C(CCCCN)n3cc(CCO)nn3)CC2)nc(N2CCN(C(=O)CCCCCCCCCCNC(=O)C(C(C)O)n3cc(C)nn3)CC2)n1 (centres undefined),·,-30.7,·,·,4.1
Cc1cc(C)cc(N=C2NC(=O)CS2)c1,10.8,0.4,-0.6,58.7*,0.8

# Screens from PubChem.
